Molecules are shown by their SMILES. Results filed as inconclusive are left out. Calls of active or inactive are those of the source. The calls were made as follows, unless noted: active = hit-call score of the fitted dose curve at least 0.9, where 1 is the maximum; inactive = score below 0.9.

Data on 11 compounds can be found in PubChem BioAssay (EPA / NIEHS).

Read-out in test [1]: Intercellular Adhesion Molecule 1 (ICAM1), ICAM1 (gene 3383)
In words: BSK_3C_ICAM1: BioMAP Diversity Plus: 3C Assay for Intercellular Adhesion Molecule 1 (ICAM1) Biomarker Activity (AID 2283003). To be noted: primary human endothelial cells (HUVEC); actives raise or lower the signal. Summed up: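 Using DMSO as baseline, bidirectional curve fitting was applied to ICAM-1 ELISA signals from HUVEC in the 3C system, measured 24 h after compound addition.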

The nature of test [2]: BSK_3C_Proliferation: Cell Proliferation Assessment in the BioMAP Diversity Plus: 3C Assay (AID 2283006).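 As to AC50: potency may reflect either rise or fall in cell number versus DMSO.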 The settings on record: primary human endothelial cells (HUVEC). Summed up:
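Measured here: sulforhodamine B (0.1%) staining of TCA-fixed sub-confluent umbilical vein endothelial cultures 48 h post-dosing, absorbance 560 nm. DMSO served as negative control and baseline; both signal gain and loss were modelled.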

Test [3] concerns the target Nuclear receptor subfamily 1 group I member 2 (Homo sapiens) (UniProt O75469). Put plainly: ATG_PXR_TRANS: Attagene TRANS-FACTORIAL HepG2 Assay for human Pregnane X Receptor (PXR) (AID 2283008; active = hit-call score of the fitted dose curve at least 0.9, where 1 is the maximum). Summed up:
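HepG2 transfected (FuGene 6) with GAL4-UAS reporter units + PXR-Gal4 chimera; dosed 24 h. Total RNA → oligo(dT) RT → PCR → 6-FAM primer extension → HpaI cut → CE. Gain-of-signal vs DMSO.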

The target of test [4] is human RAR-related Orphan Receptor beta (RORb), RORB (gene 6096) (UniProt Q92753). Put plainly: ATG_RORb_TRANS: Attagene TRANS-FACTORIAL HepG2 Assay for human RAR-related Orphan Receptor beta (RORb) (AID 2283010; active = hit-call score of the fitted dose curve at least 0.9, where 1 is the maximum). The gist of the method: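 Multiplexed transcription-factor reporter assay: HepG2 cells transiently carrying NR-Gal4/GAL4-UAS constructs, 24 h treatment, mRNA quantified by RT-PCR plus capillary electrophoresis fluorescence; activity scored as induction over DMSO.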

For test [5], the target named is Retinoic acid receptor RXR-alpha (Homo sapiens) (UniProt P19793). In words: ATG_RXRa_TRANS: Attagene TRANS-FACTORIAL HepG2 Assay for human Retinoid X Receptor alpha (RXRa) (AID 2283012; active = hit-call score of the fitted dose curve at least 0.9, where 1 is the maximum). The gist of the method:
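Chimeric NR-GAL4 trans-activation in HepG2, 24 h treatment; reporter transcripts quantified by fluorescence on capillary electrophoresis, analysed for upward change from DMSO.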

In test [6] the target is human Retinoid X Receptor beta (RXRb), RXRB (gene 6257) (UniProt P28702). Put plainly: ATG_RXRb_TRANS: Attagene TRANS-FACTORIAL HepG2 Assay for human Retinoid X Receptor beta (RXRb) (AID 2283013; active = hit-call score of the fitted dose curve at least 0.9, where 1 is the maximum). The gist of the method: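 After a 24 h incubation with test chemical, transfected HepG2 cells carrying NR-Gal4 fusions and GAL4-UAS reporter transcription units yield RNA whose reporter cDNA is FAM-labelled, HpaI-cut and sized by capillary electrophoresis; increases over DMSO are scored.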

Read-out in test [7]: E-selectin (Homo sapiens) (UniProt P16581)
Put plainly: BSK_3C_Eselectin: BioMAP Diversity Plus: 3C Assay for Eselectin Biomarker Activity (AID 2283015).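 Also: cell surface E-selectin protein quantified by ELISA 24 h after dosing.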 To be noted: primary human endothelial cells (HUVEC); actives raise or lower the signal. Summed up: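 HUVEC, 3C stimulation; compound exposure 24 h; E-selectin by ELISA; gain- or loss-of-signal fitted bidirectionally vs DMSO baseline.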

Read-out in test [8]: Monocyte Chemoattractant Protein-1 (MCP1), CCL2 (gene 6347)
In words: BSK_3C_MCP1: BioMAP Diversity Plus: 3C Assay for Monocyte Chemoattractant Protein-1 (MCP1) Biomarker Activity (AID 2283017). To be noted: primary human endothelial cells (HUVEC); actives raise or lower the signal. The gist of the method: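 HUVEC, 3C system; 24 h chemical exposure; MCP-1 by ELISA; bidirectional curve fit vs DMSO baseline.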

Read-out in test [9]: Monocyte Chemoattractant Protein-1 (MCP1), CCL2 (gene 6347)
Put plainly: BSK_4H_MCP1: BioMAP Diversity Plus: 4H Assay for Monocyte Chemoattractant Protein-1 (MCP1) Biomarker Activity (AID 2283018). To be noted: primary human endothelial cells (HUVEC); actives raise or lower the signal. Summed up: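 Primary human umbilical vein endothelium is exposed to chemical for 24 h before MCP-1 is assayed by ELISA. Concentration-response fitted bidirectionally relative to DMSO.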

Read-out in test [10]: Human Leukocyte Antigen - DR isotype (HLADR), HLA-DRA (gene 3122)
Put plainly: BSK_3C_HLADR: BioMAP Diversity Plus: 3C Assay for Human Leukocyte Antigen - DR isotype (HLADR) Biomarker Activity (AID 2283019).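 Also: ELISA of cell-surface HLA-DR on HUVEC 24 h after dosing.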 To be noted: primary human endothelial cells (HUVEC); actives raise or lower the signal. The gist of the method: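 HUVEC, 3C stimulation, 24 h post-dose; HLA-DR by ELISA; bidirectional curve fit vs DMSO baseline; gain or loss of signal scored.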

Read-out in test [11]: Interleukin-8 (IL8), CXCL8 (gene 3576)
Put plainly: BSK_3C_IL8: BioMAP Diversity Plus: 3C Assay for Interleukin-8 (IL8) Biomarker Activity (AID 2283020). The settings on record: primary human endothelial cells (HUVEC); actives raise or lower the signal. Summed up:
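Using DMSO-treated wells as the baseline, bidirectional curve fitting was applied to ELISA-measured IL-8 from human umbilical vein endothelial cultures sampled 24 h after compound addition.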

Read-out in test [12]: Monokine induced gamma interferon (MIG), CXCL9 (gene 4283)
In words: BSK_3C_MIG: BioMAP Diversity Plus: 3C Assay for Monokine induced gamma interferon (MIG) Biomarker Activity (AID 2283021). The settings on record: primary human endothelial cells (HUVEC); actives raise or lower the signal. The gist of the method:
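ELISA-measured MIG in dosed HUVEC 3C cultures at 24 h, analysed by bidirectional fitting with DMSO defining baseline activity.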

The target of test [13] is human RAR-related Orphan Receptor gamma (RORg), RORC (gene 6097) (UniProt P51449). In words: ATG_RORg_TRANS: Attagene TRANS-FACTORIAL HepG2 Assay for human RAR-related Orphan Receptor gamma (RORg) (AID 2283011; active = hit-call score of the fitted dose curve at least 0.9, where 1 is the maximum). Summed up:
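Transient MRTU transfection of HepG2 (TRANS format, exogenous NR-Gal4 chimera). 24 h dosing. Total RNA → oligo(dT) RT → PCR → 6-FAM labelling → HpaI cut → CE. Gain vs DMSO.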

Read-out in test [14]: Interleukin-1 alpha (IL1a), IL1A (gene 3552)
In words: BSK_BE3C_IL1a: BioMAP Diversity Plus: BE3C Assay for Interleukin-1 alpha (IL1a) Biomarker Activity (AID 2283016). The settings on record: primary human bronchial epithelial cells; actives raise or lower the signal. Summed up: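 Measured in human lung primary bronchial epithelial cells: IL-1a by ELISA at 24 h after dosing, with bidirectional fitting against DMSO.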

Test [15] concerns the target Peroxisome proliferator-activated receptor gamma (Homo sapiens) (UniProt P37231). Put plainly: ATG_PPARg_TRANS: Attagene TRANS-FACTORIAL HepG2 Assay for human Peroxisome Proliferator-activated Receptor-gamma (PPARg) (AID 2283007; active = hit-call score of the fitted dose curve at least 0.9, where 1 is the maximum). Summed up: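 Read-out: reporter mRNA induction, detected by fluorescence after RT-PCR and capillary electrophoresis. Transiently transfected human HepG2 liver cells carrying a chimeric NR-Gal4 construct were dosed for 24 h; activity was fitted upward relative to DMSO.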

In test [16] the target is human Retinoic Acid Receptor gamma (RARg), RARG (gene 5916) (UniProt P13631). Put plainly: ATG_RARg_TRANS: Attagene TRANS-FACTORIAL HepG2 Assay for human Retinoic Acid Receptor gamma (RARg) (AID 2283009; active = hit-call score of the fitted dose curve at least 0.9, where 1 is the maximum). The gist of the method: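 Gain-of-signal relative to DMSO is reported from fluorescent capillary electrophoresis of RT-PCR reporter products. These came from HepG2 cells expressing transfected RARg-GAL4 chimeras with UAS reporters, harvested 24 h after dosing.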

The target of test [17] is Retinoic acid receptor alpha (Homo sapiens) (UniProt P10276). Put plainly: ATG_RARa_TRANS: Attagene TRANS-FACTORIAL HepG2 Assay for human Retinoic Acid Receptor alpha (RARa) (AID 2283005; active = hit-call score of the fitted dose curve at least 0.9, where 1 is the maximum). Summed up: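 HepG2 transiently transfected with multiplex GAL4-UAS reporter units including a human RARa–GAL4 chimera; 24 h compound exposure. Reporter mRNA quantified by RT-PCR, 6-FAM labeling and capillary electrophoresis; gain of signal versus DMSO.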

Test [18] has as its target human Thyroid Receptor alpha (THRa1), THRA (gene 7067) (UniProt P10827). Put plainly: ATG_THRa1_TRANS: Attagene TRANS-FACTORIAL HepG2 Assay for human Thyroid Receptor alpha (THRa1) (AID 2283014; active = hit-call score of the fitted dose curve at least 0.9, where 1 is the maximum). Summed up:
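Transient HepG2 transfection, NR-Gal4 chimera driving GAL4-UAS reporters; 24 h compound exposure; total RNA, oligo(dT) RT, PCR, fluorescent primer extension, capillary electrophoresis. Upward direction vs DMSO control.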

Chain of human Retinoid X Receptor beta (RXRb), RXRB (gene 6257) (P28702 whole entry, looked up, the tested form may be a part): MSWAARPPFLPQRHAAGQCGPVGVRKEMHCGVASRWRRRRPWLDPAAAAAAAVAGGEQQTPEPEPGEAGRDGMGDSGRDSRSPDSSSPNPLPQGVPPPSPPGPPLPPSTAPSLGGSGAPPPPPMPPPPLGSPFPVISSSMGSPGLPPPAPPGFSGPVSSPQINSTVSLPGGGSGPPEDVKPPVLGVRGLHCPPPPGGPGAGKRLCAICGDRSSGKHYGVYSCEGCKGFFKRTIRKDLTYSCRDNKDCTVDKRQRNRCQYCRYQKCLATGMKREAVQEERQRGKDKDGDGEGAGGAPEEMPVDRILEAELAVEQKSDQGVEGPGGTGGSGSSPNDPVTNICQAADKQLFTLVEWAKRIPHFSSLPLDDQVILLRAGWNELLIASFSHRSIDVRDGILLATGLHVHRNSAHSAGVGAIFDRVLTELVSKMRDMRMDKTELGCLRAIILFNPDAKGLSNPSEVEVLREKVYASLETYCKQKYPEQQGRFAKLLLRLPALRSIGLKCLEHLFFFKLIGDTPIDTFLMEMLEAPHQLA
Chain of human Retinoic Acid Receptor gamma (RARg), RARG (gene 5916) (P13631 whole entry, looked up, the tested form may be a part): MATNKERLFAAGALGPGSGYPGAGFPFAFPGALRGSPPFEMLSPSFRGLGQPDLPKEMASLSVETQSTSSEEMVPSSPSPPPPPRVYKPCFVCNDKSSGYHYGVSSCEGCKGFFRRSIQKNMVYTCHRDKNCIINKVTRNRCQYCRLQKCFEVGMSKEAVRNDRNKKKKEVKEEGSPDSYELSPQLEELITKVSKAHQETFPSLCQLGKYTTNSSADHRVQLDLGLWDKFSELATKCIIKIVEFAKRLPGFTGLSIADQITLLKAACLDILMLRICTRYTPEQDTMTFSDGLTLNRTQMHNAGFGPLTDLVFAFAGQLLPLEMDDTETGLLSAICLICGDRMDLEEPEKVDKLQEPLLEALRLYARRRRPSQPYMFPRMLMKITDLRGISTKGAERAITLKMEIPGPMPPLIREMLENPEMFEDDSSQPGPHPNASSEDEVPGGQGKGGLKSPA
Chain of Retinoic acid receptor RXR-alpha (Homo sapiens) (P19793 whole entry, looked up, the tested form may be a part): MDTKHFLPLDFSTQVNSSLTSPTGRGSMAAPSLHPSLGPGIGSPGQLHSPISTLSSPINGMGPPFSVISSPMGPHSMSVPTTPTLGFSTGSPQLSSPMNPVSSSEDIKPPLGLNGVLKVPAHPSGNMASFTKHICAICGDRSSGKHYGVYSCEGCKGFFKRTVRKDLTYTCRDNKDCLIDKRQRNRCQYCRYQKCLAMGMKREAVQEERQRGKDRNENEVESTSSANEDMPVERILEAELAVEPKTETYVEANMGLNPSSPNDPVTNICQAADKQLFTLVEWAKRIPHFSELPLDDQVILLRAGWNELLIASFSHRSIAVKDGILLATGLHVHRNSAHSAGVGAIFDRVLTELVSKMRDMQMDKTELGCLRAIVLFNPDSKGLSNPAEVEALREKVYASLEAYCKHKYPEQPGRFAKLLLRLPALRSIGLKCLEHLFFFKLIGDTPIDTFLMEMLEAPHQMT
Chain of human RAR-related Orphan Receptor beta (RORb), RORB (gene 6096) (Q92753 whole entry, looked up, the tested form may be a part): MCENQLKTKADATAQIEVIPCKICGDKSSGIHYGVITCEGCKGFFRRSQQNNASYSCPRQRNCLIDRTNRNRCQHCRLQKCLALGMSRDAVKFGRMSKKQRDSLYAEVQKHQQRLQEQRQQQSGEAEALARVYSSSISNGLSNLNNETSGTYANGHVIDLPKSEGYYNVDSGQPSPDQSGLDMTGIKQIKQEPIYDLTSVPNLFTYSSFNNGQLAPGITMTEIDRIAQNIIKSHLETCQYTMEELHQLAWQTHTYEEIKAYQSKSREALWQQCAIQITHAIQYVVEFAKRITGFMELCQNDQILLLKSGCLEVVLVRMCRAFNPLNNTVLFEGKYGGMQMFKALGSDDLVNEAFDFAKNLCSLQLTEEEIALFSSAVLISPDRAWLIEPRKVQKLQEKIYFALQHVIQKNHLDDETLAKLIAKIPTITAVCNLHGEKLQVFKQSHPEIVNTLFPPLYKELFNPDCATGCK
Chain of human RAR-related Orphan Receptor gamma (RORg), RORC (gene 6097) (P51449 whole entry, looked up, the tested form may be a part): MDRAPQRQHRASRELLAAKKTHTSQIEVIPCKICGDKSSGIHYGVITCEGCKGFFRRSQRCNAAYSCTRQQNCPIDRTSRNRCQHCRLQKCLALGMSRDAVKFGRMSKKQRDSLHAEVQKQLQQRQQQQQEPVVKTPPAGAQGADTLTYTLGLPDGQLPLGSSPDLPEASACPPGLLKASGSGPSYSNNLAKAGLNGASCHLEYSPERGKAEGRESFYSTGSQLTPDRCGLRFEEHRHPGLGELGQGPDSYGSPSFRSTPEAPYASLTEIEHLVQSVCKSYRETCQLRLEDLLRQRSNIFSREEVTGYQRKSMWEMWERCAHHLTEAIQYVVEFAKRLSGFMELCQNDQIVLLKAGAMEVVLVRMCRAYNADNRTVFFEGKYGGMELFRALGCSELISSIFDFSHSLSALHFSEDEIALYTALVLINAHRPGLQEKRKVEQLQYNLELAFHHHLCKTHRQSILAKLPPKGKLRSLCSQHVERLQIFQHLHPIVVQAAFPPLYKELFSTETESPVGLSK
Chain of E-selectin (Homo sapiens) (P16581 whole entry, looked up): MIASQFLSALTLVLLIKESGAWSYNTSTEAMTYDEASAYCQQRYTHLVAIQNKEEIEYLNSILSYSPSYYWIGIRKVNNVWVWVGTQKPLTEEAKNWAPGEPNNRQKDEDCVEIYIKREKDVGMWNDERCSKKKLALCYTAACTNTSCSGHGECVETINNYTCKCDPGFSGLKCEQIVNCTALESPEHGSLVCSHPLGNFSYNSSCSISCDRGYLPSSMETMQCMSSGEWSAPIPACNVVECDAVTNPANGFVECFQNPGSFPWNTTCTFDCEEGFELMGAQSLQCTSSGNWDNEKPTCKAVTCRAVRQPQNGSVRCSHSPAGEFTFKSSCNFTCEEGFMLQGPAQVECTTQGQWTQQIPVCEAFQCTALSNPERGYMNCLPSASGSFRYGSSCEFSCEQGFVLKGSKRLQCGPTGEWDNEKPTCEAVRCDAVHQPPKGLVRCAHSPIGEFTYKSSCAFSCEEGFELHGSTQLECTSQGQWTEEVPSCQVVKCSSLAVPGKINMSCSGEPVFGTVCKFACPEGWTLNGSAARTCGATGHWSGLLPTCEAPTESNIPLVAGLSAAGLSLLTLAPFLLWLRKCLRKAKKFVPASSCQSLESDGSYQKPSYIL
Chain of Nuclear receptor subfamily 1 group I member 2 (Homo sapiens) (O75469 whole entry, looked up, the tested form may be a part): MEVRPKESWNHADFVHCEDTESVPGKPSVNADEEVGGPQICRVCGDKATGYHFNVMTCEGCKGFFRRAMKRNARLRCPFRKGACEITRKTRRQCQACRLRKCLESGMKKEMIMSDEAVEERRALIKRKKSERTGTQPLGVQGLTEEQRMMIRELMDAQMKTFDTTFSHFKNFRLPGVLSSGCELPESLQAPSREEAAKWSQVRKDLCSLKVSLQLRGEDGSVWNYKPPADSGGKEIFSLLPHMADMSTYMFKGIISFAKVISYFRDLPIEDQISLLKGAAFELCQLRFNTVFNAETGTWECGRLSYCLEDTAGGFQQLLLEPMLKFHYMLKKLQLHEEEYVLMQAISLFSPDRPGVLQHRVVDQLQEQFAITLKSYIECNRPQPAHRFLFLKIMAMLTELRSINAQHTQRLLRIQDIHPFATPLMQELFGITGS
Chain of human Thyroid Receptor alpha (THRa1), THRA (gene 7067) (P10827 whole entry, looked up, the tested form may be a part): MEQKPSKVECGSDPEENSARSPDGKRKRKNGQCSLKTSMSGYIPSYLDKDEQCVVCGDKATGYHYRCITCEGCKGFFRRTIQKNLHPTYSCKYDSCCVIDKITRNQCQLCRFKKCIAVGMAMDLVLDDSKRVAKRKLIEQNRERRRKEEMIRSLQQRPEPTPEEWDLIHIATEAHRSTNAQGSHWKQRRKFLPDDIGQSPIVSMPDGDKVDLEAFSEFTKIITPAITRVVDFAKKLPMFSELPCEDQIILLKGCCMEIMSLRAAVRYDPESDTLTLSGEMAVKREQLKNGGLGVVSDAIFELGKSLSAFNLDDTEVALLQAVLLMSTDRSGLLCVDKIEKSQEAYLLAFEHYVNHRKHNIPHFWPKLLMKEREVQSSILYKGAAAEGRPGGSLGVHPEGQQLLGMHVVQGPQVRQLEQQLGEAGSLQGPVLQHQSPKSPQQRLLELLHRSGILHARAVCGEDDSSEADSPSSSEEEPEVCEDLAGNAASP
Chain of Peroxisome proliferator-activated receptor gamma (Homo sapiens) (P37231 whole entry, looked up, the tested form may be a part): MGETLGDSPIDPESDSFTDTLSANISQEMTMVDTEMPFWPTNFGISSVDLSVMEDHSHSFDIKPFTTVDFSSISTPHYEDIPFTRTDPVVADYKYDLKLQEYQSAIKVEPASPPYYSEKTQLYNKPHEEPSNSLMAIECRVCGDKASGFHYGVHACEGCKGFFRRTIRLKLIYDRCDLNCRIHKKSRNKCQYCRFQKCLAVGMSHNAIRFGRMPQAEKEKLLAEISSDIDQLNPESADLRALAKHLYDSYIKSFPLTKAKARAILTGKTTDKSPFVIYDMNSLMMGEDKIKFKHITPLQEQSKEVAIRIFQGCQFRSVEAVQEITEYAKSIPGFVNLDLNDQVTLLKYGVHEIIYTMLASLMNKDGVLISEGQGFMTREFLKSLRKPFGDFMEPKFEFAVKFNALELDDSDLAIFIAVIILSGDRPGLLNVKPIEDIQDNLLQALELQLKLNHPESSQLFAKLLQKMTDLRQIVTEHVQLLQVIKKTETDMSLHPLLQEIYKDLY
Chain of Retinoic acid receptor alpha (Homo sapiens) (P10276 whole entry, looked up, the tested form may be a part): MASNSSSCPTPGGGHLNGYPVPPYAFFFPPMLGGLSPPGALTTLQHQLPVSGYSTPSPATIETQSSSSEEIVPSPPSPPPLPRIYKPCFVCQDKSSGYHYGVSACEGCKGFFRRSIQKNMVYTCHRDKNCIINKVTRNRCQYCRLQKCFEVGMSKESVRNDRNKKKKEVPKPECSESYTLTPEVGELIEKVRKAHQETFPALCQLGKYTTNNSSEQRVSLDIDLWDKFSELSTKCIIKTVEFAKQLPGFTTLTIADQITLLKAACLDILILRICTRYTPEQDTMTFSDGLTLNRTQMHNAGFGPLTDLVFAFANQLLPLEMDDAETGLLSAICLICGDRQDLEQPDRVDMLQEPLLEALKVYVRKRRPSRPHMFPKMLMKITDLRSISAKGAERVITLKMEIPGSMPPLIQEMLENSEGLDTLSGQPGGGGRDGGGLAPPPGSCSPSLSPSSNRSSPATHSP

Take `CCCC(CCC)C(=O)O`: the result in test [1], in test [2], in test [3], in test [4], in [5] and in test [6] was inactive. For the same compound, the outcome in test [7], in [8], in [9], in test [10], in test [11] and in [12] was inactive.

For the compound `COCc1nnc(-c2ccc[n+]([O-])c2)n1-c1c(Cl)c(Cl)cc2[nH]c(=O)c(=O)[nH]c12`, the result in test [1], in [2], in [3], in test [13], in test [5] and in [8] was inactive. The outcome in test [9], in test [10], in test [11] and in [12] was inactive.

Regarding `Cn1c(=O)c2[nH]cnc2n(C)c1=O`, the result in [1], in [2], in [3], in test [13], in test [5] and in test [7] was inactive. The outcome in test [8], in [9], in test [10], in test [11] and in [12] was inactive.

The term AC50 denotes the concentration giving half of the maximal activity seen. `CCCCCCCCCC`: the outcome in test [1], in test [13], in test [5], in test [6], in test [14] and in [8] was inactive. Also, the outcome in test [9], in [10], in test [11] and in test [12] was inactive. Also, the half-maximal activity concentration (AC50) in [2] is 0.781 µM (active).

For the compound `Cc1ccc(S(=O)(=O)NC(=O)NN2CCCCCC2)cc1`, the result in [1], in test [2], in test [15], in test [3], in test [16] and in [4] was inactive. Further, the call in [5], in [6], in test [14], in test [8], in [10] and in test [11] was inactive. Further, the outcome in [12] was inactive.

On to `OC(CCl)CCl`, for which the outcome in test [1], in test [2], in test [7], in [14], in [8] and in [9] was inactive. Moreover, the outcome in test [10], in [11] and in test [12] was inactive.

For `CCCCCCCCN(C)C`, the outcome in [1], in [2], in [3], in test [16], in [13] and in [5] was inactive. The compound was classed as inactive in [6], in test [8], in [9], in test [10], in test [11] and in test [12].

As to `c1ccc2ncccc2c1`, the result in test [1], in test [2], in [13], in test [5], in test [7] and in test [14] was inactive. In addition, the result in test [8], in test [10], in test [11] and in [12] was inactive.

Turning to `OC[C@H]1O[C@@H]2O[C@H]3[C@H](O)[C@@H](O)[C@@H](O[C@H]4[C@H](O)[C@@H](O)[C@@H](O[C@H]5[C@H](O)[C@@H](O)[C@@H](O[C@H]6[C@H](O)[C@@H](O)[C@@H](O[C@H]7[C@H](O)[C@@H](O)[C@@H](O[C@H]1[C@H](O)[C@H]2O)O[C@@H]7CO)O[C@@H]6CO)O[C@@H]5CO)O[C@@H]4CO)O[C@@H]3CO`, the result in [1], in [17], in test [2], in [16], in test [4] and in [6] was inactive. The outcome in test [14], in test [8], in test [10], in test [11] and in [12] was inactive.

On to `CCCCCCCCCCCCCCCCOS(=O)(=O)O`, for which the outcome in test [1], in [2], in test [3], in test [5], in test [18] and in test [8] was inactive. Besides, the result in test [9], in test [10], in test [11] and in [12] was inactive. Moreover, the AC50 in test [6] was 14.6 µM (active).

Turning to `CC[C@H](C)C(=O)O[C@H]1C[C@H](O)C=C2C=C[C@H](C)[C@H](CC[C@@H](O)C[C@@H](O)CC(=O)O)[C@H]21`, the outcome in test [1], in test [2], in test [16], in [13], in [6] and in [18] was inactive. Further, the result in [8], in test [10], in test [11] and in [12] was inactive.
